Shown are actives, neighbours in structure and some others; about 3.4% of the full set was active somewhere.
FBW7 act: FBW7 E3 ligase activators, primary screen, biochemical, AlphaScreen, human; normalized activity (activation), % at 26.1 µM; AID 1259310, 2017; hit rate 0.13% among 650,000; AlphaScreen FBW7–phospho-cyclin E peptide binding, activator screen; F-box/WD repeat-containing protein 7 (Homo sapiens), Q969H0; in the data active means normalized activity above about 1.9%;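 further: purified mutant Fbw7 with reduced substrate affinity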
MITF primary: MITF inhibitors, primary screen, biochemical, AlphaScreen, human; AlphaScreen MITF homodimerization, bead proximity signal; Microphthalmia-associated transcription factor (Homo sapiens), O75030; hit rate 0.91% among 650,000; inhibition, % at 2.6 µM; AID 1259374, 2018; in the data active means inhibition above about 50%
Target sequence (O75030 whole entry, looked up): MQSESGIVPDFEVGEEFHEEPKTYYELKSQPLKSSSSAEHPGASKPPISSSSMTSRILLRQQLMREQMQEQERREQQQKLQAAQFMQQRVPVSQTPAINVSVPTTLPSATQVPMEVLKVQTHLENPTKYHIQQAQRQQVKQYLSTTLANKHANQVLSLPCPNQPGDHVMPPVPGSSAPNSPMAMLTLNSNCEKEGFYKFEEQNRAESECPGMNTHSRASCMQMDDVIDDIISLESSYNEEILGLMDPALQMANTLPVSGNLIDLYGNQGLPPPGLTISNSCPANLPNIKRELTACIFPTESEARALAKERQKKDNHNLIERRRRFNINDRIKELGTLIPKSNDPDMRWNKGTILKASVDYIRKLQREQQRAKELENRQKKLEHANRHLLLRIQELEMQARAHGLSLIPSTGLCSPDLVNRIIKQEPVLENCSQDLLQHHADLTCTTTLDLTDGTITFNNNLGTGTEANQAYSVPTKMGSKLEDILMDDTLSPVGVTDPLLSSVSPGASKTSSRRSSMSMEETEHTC
TEAD-YAP inh: TEAD-YAP interaction inhibition, primary screen, TEAD-YAP interaction inhibitor project, luminescence, HEK-TIYL cells; TEAD-Gal4/YAP UAS-luciferase luminescence; inhibition, % at 9.12 µM; hit rate 1.4% among 640,000; AID 1259422, 2018; in the data active means inhibition above about 32%
GPR151 ag: activators of human GPR151, primary screen, cell-based, PathHunter beta-arrestin, luminescence; G-protein coupled receptor 151 (Homo sapiens), Q8TDV0; PathHunter beta-arrestin GPR151 cells; activation, % at 11.2 µM; hit rate 1% among 650,000; in the data active means activation above about 4.9%
MITF confirm: MITF inhibitors, retest of hits, confirmation, biochemical, AlphaScreen, triplicate | shares compounds with MITF primary | AlphaScreen MITF homodimerization, biotin/His-MITF beads | inhibition, % at 2.6 µM | hit rate 16% among 4,700 | AID 1259372, 2018;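 active means inhibition above a cutoff derived from the DMSO control wells, cut at about 28% in these data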;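 further: inhibitors lower the bead chemiluminescence by keeping MITF from dimerizing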
AS interf DR: AlphaScreen optical interference compounds, dose response, counter-screen, biochemical, HTS. shares compounds with MITF primary. AlphaScreen optical interference counterscreen, cell-free. IC50, µM. hit rate 6% among 480. AID 1259373, 2018; call rule not given here
AlphaScreen intf2: AlphaScreen optical interference compounds, counter-screen for MITF inhibitor project, biochemical, triplicate; hit rate 7.6% among 4,700; LysRS AlphaScreen counterscreen, signal interference; shares compounds with MITF primary; inhibition, % at 2.6 µM;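 active means inhibition above a cutoff derived from the DMSO control wells, cut at about 30% in these data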
Hits are given with their value; – = inactive; · = no result shown.

SMILES | FBW7 act | MITF primary | TEAD-YAP inh | GPR151 ag | MITF confirm | AlphaScreen intf2 | others
CC(C)OCCCNC(=O)C1CC(Cc2ccc(F)cc2)=NO1 (stereo not drawn) | – | 53 | – | – | – | –
Cc1cc(C)cc(N2C(=O)NC(=O)/C(=C\c3ccc([N+](=O)[O-])o3)C2=O)c1 | – | – | – | – | · | ·
CCOC(=O)C1=C(N)n2c(s/c(=C/c3ccccc3)c2=O)=C(C(=O)OCC)C1c1ccccc1 (stereo not drawn) | – | – | – | – | · | ·
COc1ccc(/C=C2/Sc3ccc(C(=O)O)cc3NC2=O)cc1 | – | – | – | – | · | ·
CCC(=O)N1CCc2nc3ccccn3c(=O)c2C1 | – | – | – | – | · | ·
CCN1CCN(CC(=O)c2ccc(Cl)s2)CC1 | – | 74 | – | – | – | –
COc1ccc(OC)c(CN2CCN(C(=O)C(c3ccccc3)c3ccccc3)CC2)c1 | – | 52 | – | – | – | –
COc1ccc(Cn2c(C)cn3c4c(=O)n(Cc5ccccc5F)c(=O)n(C)c4nc23)cc1 | – | – | – | – | · | ·
Cc1ccc(CNC(=O)[C@@H](NC(=O)c2ccccc2)C(C)C)cc1 | – | – | – | – | · | ·
CN(C(=O)C1CC1)c1ccccc1C(=O)NCc1ccccc1 | – | – | – | – | · | ·
Cc1cccc(N=c2c([N+](=O)[O-])nn(-c3ccc(Cl)cc3)n2O)c1 | – | 78 | – | – | – | –
C[C@H]1NC(=O)[C@H]2CN(C(=O)NC3CCCCC3)CCN2C1=O | – | 75 | – | – | 74 | – | AS interf DR=–
O=c1[nH]c2ccc(Br)cc2c(-c2ccccc2)c1C1=NOC(c2ccc(Br)cc2)C1 (stereo not drawn) | – | – | – | – | · | ·
Cc1ccc(-n2nc3c(c2NC(=O)c2cc([N+](=O)[O-])ccc2Cl)CS(=O)(=O)C3)cc1 | – | – | – | – | · | ·
CC1CCCN(C(=O)C2CCN(Cc3cccc(Cl)c3)CC2)C1 (stereo not drawn) | – | 57 | – | – | – | –
O=C(O)C1CCN(C2CCN(Cc3ccccc3)CC2)CC1 | – | 75 | – | – | – | –
O=[N+]([O-])c1ccc(S(=O)(=O)N2CCN(Cc3ccccc3Cl)CC2)cc1 | – | 61.7 | – | – | – | –
CC(O)c1nc2ccccc2[nH]1 (stereo not drawn) | – | – | – | – | · | ·
COc1cccc(OC)c1C(=O)N1CCN(Cc2ccccc2[N+](=O)[O-])CC1 | – | 56.5 | – | – | – | –
O=[N+]([O-])c1ccccc1CN1CCN(Cc2ccc3c(c2)OCO3)CC1 | – | 58.7 | – | – | – | 36.2
CC(=O)c1cc2c(cc1NS(=O)(=O)c1ccc(C(C)(C)C)cc1)OCO2 | – | – | – | – | · | ·
N#C/C(=C(/O)COC(=O)c1cc2c(s1)CCC2)c1nc2ccccc2[nH]1 | – | 86.6 | – | – | 81.8 | – | AS interf DR=–
CCOc1c(CNCc2ccc(F)cc2)cccc1OC | – | – | – | – | · | ·
O=C(Nc1ccc(O)c(-c2nc3ccccc3o2)c1)c1ccc(Cl)c(Cl)c1 | – | – | – | – | · | ·
CC(=O)Nc1ccc(S(=O)(=O)NCCOC23CC4CC(CC(C4)C2)C3)cc1 | – | – | – | – | · | ·
SMILES | FBW7 act | MITF primary | TEAD-YAP inh | GPR151 ag | MITF confirm | AlphaScreen intf2 | others
O=C1N[C@@H](Cc2ccc(Cl)cc2)C(=O)N2CCN(Cc3ccccc3)C[C@H]12 | – | – | – | – | · | ·
COc1ccc(CCc2nnc(CCC(=O)N3CCN(CC4CC4)CC3)o2)cc1 | – | – | – | – | · | ·
CCN1c2ncccc2C(=O)NC12CCN(C(=O)Cc1ccsc1)CC2 | – | – | – | – | · | ·
CC(C)(C)C(=O)NCCNc1ccc(Cl)cc1[N+](=O)[O-] | – | 87 | – | – | – | –
OCCN1CCN(Cc2c3ccccc3cc3ccccc23)CC1 | – | – | – | – | · | ·
COc1ccc(CN2CCN(Cc3cc(OC)c(OC)cc3[N+](=O)[O-])CC2)c(OC)c1 | – | 80.0 | – | – | – | –
CCCCNc1nnc(SCc2cc([N+](=O)[O-])cc3c2OCOC3)s1 | – | – | – | – | · | ·
CCc1ccccc1NC(=O)CN(C)C(=O)CN(C)Cc1ccccc1OC | – | 81 | – | – | – | –
O=C(Nc1nnc(C2CCCCC2)s1)C1CC1 | – | – | – | – | · | ·
COc1ccc(-c2nc3ncnc(NC4CCN(Cc5ccccc5)CC4)c3[nH]2)cn1 | – | – | – | – | · | ·
COc1ccc(CN2CCN(Cc3ccco3)CC2)c(OC)c1 | – | 73 | – | – | – | –
Cc1ccc(NC(=O)CC2S/C(=N\N=C3\CSC(=O)N3)NC2=O)cc1 (stereo not drawn) | – | 82 | – | – | 68 | 100
COc1ccc(C(=O)Nn2c(C3CC3)nc3ccccc3c2=O)cc1OC | – | – | – | – | · | ·
Cc1ccc(CN2CCN(C(=O)c3ccccc3)CC2)cc1 | – | – | – | – | · | ·
COc1cc(OC)c(OC)cc1CN1CCN(C(=O)c2ccncc2)CC1 | – | 56 | – | – | – | –
Cc1onc(-c2c(Cl)cccc2Cl)c1C(=O)N(CC#N)CC#N | – | – | – | – | · | ·
Cc1cc(C)nc(SCc2nnc(SC(C)C)n2C)n1 | – | – | – | – | · | ·
CS(=O)(=O)N1CCN(CC(=O)c2ccco2)CC1 | – | 57 | – | – | – | –
COc1cc(CN2CCN(Cc3cccc(C)c3)CC2)c([N+](=O)[O-])cc1OC | – | 72.6 | – | – | – | –
CCOC(=O)C(C)Sc1ncnc2c1cnn2-c1ccc(C)cc1C (stereo not drawn) | – | – | – | – | · | ·
CCN(CC)c1nc(NCCCN2CCCC2=O)nc(NCCCN2CCCC2=O)n1 | – | – | – | – | · | ·
O=S(=O)(C1CC1)N1CCC(c2ccccc2)C1 (stereo not drawn) | – | – | – | – | · | ·
Cc1ccc(C2=N/C(=C\c3ccc(OCc4ccccc4)cc3)C(=O)O2)cc1[N+](=O)[O-] | – | – | – | – | · | ·
Cc1nc(NCCCN(C)C)c2c3c(sc2n1)CCCC3 | – | 51 | – | – | – | –
CC1CCCN(C2CCN(Cc3ccc(Cl)cc3)CC2)C1 (stereo not drawn) | – | 56.3 | – | – | – | –
CCC(Sc1nnc2c3ccccc3n(Cc3ccccc3)c2n1)C(=O)Nc1ccc(OC(F)(F)F)cc1 (stereo not drawn) | – | – | – | – | · | ·
c1ccc(Oc2ccc(Nc3nc(N4CCc5ccccc5C4)nc4c3ncn4C3CCCCC3)cc2)cc1 | – | – | – | – | · | ·

From PubChem BioAssay
